{"source": "PubChem BioAssay AID1159580", "about": "(chemical genetic matrix, 2015)", "assay": "chemical genetic growth profiling, strain panel (AID 1159580);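 also: tested at 20 µM; growth read once vehicle control cultures reached saturation at 30 °C; 1 = growth at the plate median or of vehicle wells; lower values mean less growth of the strain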", "details": "S. cerevisiae deletion strains, growth OD", "note": "Out of some 5,500 compounds screened, about 2,000 (36%) were called active. Not shown: some 18% with an inconclusive outcome. The list shows a part of the results. Unmarked numbers belong to inactive results. Rule as the data show it: active = normalized growth mostly below about 0.91 (no sharp cut-off); inconclusive = no clear call, values can overlap the other calls; inactive = mostly above about 0.92."}
{"compound": "CN(C)c1ccc2nc3ccc(=[N+](C)C)cc-3sc2c1", "values": [{"measurement": "normalized growth", "setting": "locus YAL021C, strain ccr4, stronger effect = lower value", "value": 0.991}, {"measurement": "normalized growth", "setting": "locus YAL026C, strain drs2, stronger effect = lower value", "value": 1.01}, {"measurement": "normalized growth", "setting": "locus YAL030W, strain snc1, stronger effect = lower value", "value": 1.06}, {"measurement": "normalized growth", "setting": "locus YBL061C, strain skt5, stronger effect = lower value", "value": 1.05}, {"measurement": "normalized growth", "setting": "locus YBR009C, strain hhf1, stronger effect = lower value", "value": 1.04}, {"measurement": "normalized growth", "setting": "locus YBR023C, strain chs3, stronger effect = lower value", "value": 1.07}, {"measurement": "normalized growth", "setting": "locus YBR171W, strain sec66, stronger effect = lower value", "value": 1.08}, {"measurement": "normalized growth", "setting": "locus YBR231C, strain swc5, stronger effect = lower value", "value": 0.995}, {"measurement": "normalized growth", "setting": "locus YBR279W, strain paf1, stronger effect = lower value", "value": 1.07}, {"measurement": "normalized growth", "setting": "locus YCL011C, strain gbp2, stronger effect = lower value", "value": 1.04}, {"measurement": "normalized growth", "setting": "locus YCL016C, strain dcc1, stronger effect = lower value", "value": 1.02}, {"measurement": "normalized growth", "setting": "locus YCL069W, strain vba3, stronger effect = lower value", "value": 1.08}, {"measurement": "normalized growth", "setting": "locus YCR088W, strain abp1, stronger effect = lower value", "value": 1.07}, {"measurement": "normalized growth", "setting": "locus YDL005C, strain med2, stronger effect = lower value", "value": "1.1 [resistant] (active)"}, {"measurement": "normalized growth", "setting": "locus YDL040C, strain nat1, stronger effect = lower value", "value": 1.05}, {"measurement": "normalized growth", "setting": "locus YDR001C, strain nth1, stronger effect = lower value", "value": 1.06}, {"measurement": "normalized growth", "setting": "locus YDR069C, strain doa4, stronger effect = lower value", "value": 1.06}, {"measurement": "normalized growth", "setting": "locus YDR137W, strain rgp1, stronger effect = lower value", "value": 1}, {"measurement": "normalized growth", "setting": "locus YDR159W, strain sac3, stronger effect = lower value", "value": 1.03}, {"measurement": "normalized growth", "setting": "locus YDR195W, strain ref2", "value": "1.25 [resistant] (active)"}, {"measurement": "normalized growth", "setting": "locus YDR297W, strain sur2, stronger effect = lower value", "value": 1.07}, {"measurement": "normalized growth", "setting": "locus YDR334W, strain swr1, stronger effect = lower value", "value": 1.05}, {"measurement": "normalized growth", "setting": "locus YDR335W, strain msn5, stronger effect = lower value", "value": 1.07}, {"measurement": "normalized growth", "setting": "locus YDR392W, strain spt3, stronger effect = lower value", "value": "0.624 (active)"}, {"measurement": "normalized growth", "setting": "locus YEL003W, strain gim4, stronger effect = lower value", "value": 0.974}, {"measurement": "normalized growth", "setting": "locus YEL037C, strain rad23, stronger effect = lower value", "value": 1.06}, {"measurement": "normalized growth", "setting": "locus YEL061C, strain CIN8 (second series), stronger effect = lower value", "value": 1.04}, {"measurement": "normalized growth", "setting": "locus YER015W, strain faa2, stronger effect = lower value", "value": 1.05}, {"measurement": "normalized growth", "setting": "locus YER016W, strain bim1, stronger effect = lower value", "value": 1.05}, {"measurement": "normalized growth", "setting": "locus YER111C, strain swi4, stronger effect = lower value", "value": 1.08}, {"measurement": "normalized growth", "setting": "locus YER155C, strain BEM2 (second series), stronger effect = lower value", "value": 0.941}, {"measurement": "normalized growth", "setting": "locus YFR010W, strain ubp6, stronger effect = lower value", "value": 1.06}, {"measurement": "normalized growth", "setting": "locus YGL167C, strain pmr1, stronger effect = lower value", "value": "1.09 [resistant] (active)"}, {"measurement": "normalized growth", "setting": "locus YGL173C, strain kem1, stronger effect = lower value", "value": 1.05}, {"measurement": "normalized growth", "setting": "locus YGL227W, strain vid30, stronger effect = lower value", "value": 1.08}, {"measurement": "normalized growth", "setting": "locus YGL240W, strain doc1, stronger effect = lower value", "value": 1}, {"measurement": "normalized growth", "setting": "locus YGL253W, strain hxk2, stronger effect = lower value", "value": "1.11 [resistant] (active)"}, {"measurement": "normalized growth", "setting": "locus YHR013C, strain ard1, stronger effect = lower value", "value": "1.18 [resistant] (active)"}, {"measurement": "normalized growth", "setting": "locus YHR027C, strain rpn1, stronger effect = lower value", "value": "1.08 [resistant] (active)"}, {"measurement": "normalized growth", "setting": "locus YHR030C, strain SLT2, stronger effect = lower value", "value": 0.994}, {"measurement": "normalized growth", "setting": "locus YHR079C, strain IRE1, stronger effect = lower value", "value": 1.02}, {"measurement": "normalized growth", "setting": "locus YHR142W, strain chs7, stronger effect = lower value", "value": 1.07}, {"measurement": "normalized growth", "setting": "locus YJL092W, strain hpr5, stronger effect = lower value", "value": 1.05}, {"measurement": "normalized growth", "setting": "locus YJL095W, strain BCK1 (second series), stronger effect = lower value", "value": 1.07}, {"measurement": "normalized growth", "setting": "locus YJL095W, strain BCK1, stronger effect = lower value", "value": 1.05}, {"measurement": "normalized growth", "setting": "locus YJL115W, strain asf1, stronger effect = lower value", "value": 1.07}, {"measurement": "normalized growth", "setting": "locus YJL129C, strain trk1, stronger effect = lower value", "value": 1.08}, {"measurement": "normalized growth", "setting": "locus YJL154C, strain vps35, stronger effect = lower value", "value": 1.06}, {"measurement": "normalized growth", "setting": "locus YJL164C, strain tpk1, stronger effect = lower value", "value": 1.04}, {"measurement": "normalized growth", "setting": "locus YJL166W, strain qcr8, stronger effect = lower value", "value": 1.02}, {"measurement": "normalized growth", "setting": "locus YJR066W, strain TOR1, stronger effect = lower value", "value": "0.576 (active)"}, {"measurement": "normalized growth", "setting": "locus YKL160W, strain elf1, stronger effect = lower value", "value": 1.03}, {"measurement": "normalized growth", "setting": "locus YKR026C, strain gcn3, stronger effect = lower value", "value": 1.07}, {"measurement": "normalized growth", "setting": "locus YKR091W, strain srl3, stronger effect = lower value", "value": "1.07 [resistant] (active)"}, {"measurement": "normalized growth", "setting": "locus YLL001W, strain dnm1, stronger effect = lower value", "value": 1.05}, {"measurement": "normalized growth", "setting": "locus YLL026W, stronger effect = lower value", "value": 1.05}, {"measurement": "normalized growth", "setting": "locus YLL041C, strain sdh2, stronger effect = lower value", "value": "1.08 [resistant] (active)"}, {"measurement": "normalized growth", "setting": "locus YLR027C, strain aat2, stronger effect = lower value", "value": 1.05}, {"measurement": "normalized growth", "setting": "locus YLR113W, strain HOG1, stronger effect = lower value", "value": 1.07}, {"measurement": "normalized growth", "setting": "locus YLR221C, strain rsa3, stronger effect = lower value", "value": 1.04}, {"measurement": "normalized growth", "setting": "locus YLR258W, strain gsy2, stronger effect = lower value", "value": 1.04}, {"measurement": "normalized growth", "setting": "locus YLR262C, strain YPT6 (second series), stronger effect = lower value", "value": 1.1}, {"measurement": "normalized growth", "setting": "locus YLR320W, strain mms22, stronger effect = lower value", "value": 0.993}, {"measurement": "normalized growth", "setting": "locus YLR342W, strain FKS1, stronger effect = lower value", "value": 1.06}, {"measurement": "normalized growth", "setting": "locus YLR357W, strain rsc2, stronger effect = lower value", "value": 1.12}, {"measurement": "normalized growth", "setting": "locus YLR370C, strain arc18, stronger effect = lower value", "value": 1.05}, {"measurement": "normalized growth", "setting": "locus YLR384C, strain iki3, stronger effect = lower value", "value": 1.07}, {"measurement": "normalized growth", "setting": "locus YML120C, strain ndi1, stronger effect = lower value", "value": 1.04}, {"measurement": "normalized growth", "setting": "locus YMR058W, strain fet3, stronger effect = lower value", "value": 0.985}, {"measurement": "normalized growth", "setting": "locus YMR125W, strain sto1, stronger effect = lower value", "value": 1.09}, {"measurement": "normalized growth", "setting": "locus YMR129W, stronger effect = lower value", "value": 1.05}, {"measurement": "normalized growth", "setting": "locus YMR205C, strain PFK2, stronger effect = lower value", "value": 1.03}, {"measurement": "normalized growth", "setting": "locus YMR231W, strain pep5, stronger effect = lower value", "value": 1.04}, {"measurement": "normalized growth", "setting": "locus YNL071W, strain lat1, stronger effect = lower value", "value": 0.992}, {"measurement": "normalized growth", "setting": "locus YNL183C, strain NPR1, stronger effect = lower value", "value": "0.543 (active)"}, {"measurement": "normalized growth", "setting": "locus YNL209W, strain ssb2, stronger effect = lower value", "value": "1.08 [resistant] (active)"}, {"measurement": "normalized growth", "setting": "locus YNL248C, strain rpa49, stronger effect = lower value", "value": 1.11}, {"measurement": "normalized growth", "setting": "locus YNL322C, strain KRE1 (second series), stronger effect = lower value", "value": 1.04}, {"measurement": "normalized growth", "setting": "locus YNR049C, strain mso1, stronger effect = lower value", "value": 1.05}, {"measurement": "normalized growth", "setting": "locus YOR001W, strain rrp6, stronger effect = lower value", "value": 1.06}, {"measurement": "normalized growth", "setting": "locus YOR070C, strain gyp1, stronger effect = lower value", "value": 1.05}, {"measurement": "normalized growth", "setting": "locus YOR080W, strain dia2, stronger effect = lower value", "value": 1.06}, {"measurement": "normalized growth", "setting": "locus YOR083W, strain WHI5, stronger effect = lower value", "value": 1.05}, {"measurement": "normalized growth", "setting": "locus YOR106W, strain vam3, stronger effect = lower value", "value": 0.994}, {"measurement": "normalized growth", "setting": "locus YOR231W, strain MKK1, stronger effect = lower value", "value": 1.01}, {"measurement": "normalized growth", "setting": "locus YOR265W, strain rbl2, stronger effect = lower value", "value": 1.04}, {"measurement": "normalized growth", "setting": "locus YOR270C, strain vph1, stronger effect = lower value", "value": 0.983}, {"measurement": "normalized growth", "setting": "locus YOR290C, strain snf2, stronger effect = lower value", "value": 1.03}, {"measurement": "normalized growth", "setting": "locus YPL051W, strain arl3, stronger effect = lower value", "value": 0.979}, {"measurement": "normalized growth", "setting": "locus YPL078C, strain atp4, stronger effect = lower value", "value": 1.05}, {"measurement": "normalized growth", "setting": "locus YPL106C, strain sse1, stronger effect = lower value", "value": 1.05}, {"measurement": "normalized growth", "setting": "locus YPL240C, strain hsp82, stronger effect = lower value", "value": 1.06}, {"measurement": "normalized growth", "setting": "locus YPL256C, strain CLN2, stronger effect = lower value", "value": 1.02}]}
{"compound": "S=C(NC1CCCCC1)N1CCC(c2cnc[nH]2)CC1", "values": [{"measurement": "normalized growth", "setting": "locus YAL040C, strain CLN3, stronger effect = lower value", "value": 1.01}, {"measurement": "normalized growth", "setting": "locus YCL061C, strain MRC1 (second series), stronger effect = lower value", "value": 0.998}, {"measurement": "normalized growth", "setting": "locus YDR363W, strain ESC2, stronger effect = lower value", "value": 1.01}, {"measurement": "normalized growth", "setting": "locus YER002W, strain NOP16, stronger effect = lower value", "value": 0.994}, {"measurement": "normalized growth", "setting": "locus YJR075W, strain HOC1, stronger effect = lower value", "value": 1}, {"measurement": "normalized growth", "setting": "locus YMR263W, strain SAP30, stronger effect = lower value", "value": 1.01}, {"measurement": "normalized growth", "setting": "locus YMR307W, strain GAS1, stronger effect = lower value", "value": 0.996}, {"measurement": "normalized growth", "setting": "locus YNL128W, strain TEP1, stronger effect = lower value", "value": 0.984}, {"measurement": "normalized growth", "setting": "locus YNL175C, strain NOP13, stronger effect = lower value", "value": 1}, {"measurement": "normalized growth", "setting": "locus YNL197C, strain WHI3, stronger effect = lower value", "value": 0.974}, {"measurement": "normalized growth", "setting": "locus YNL224C, strain SQS1, stronger effect = lower value", "value": 0.986}, {"measurement": "normalized growth", "setting": "locus YOR083W, strain WHI5 (second series), stronger effect = lower value", "value": 1.02}, {"measurement": "normalized growth", "setting": "locus YPL055C, strain LGE1, stronger effect = lower value", "value": 0.993}]}
